Experiment [1] in a line: reducers of endogenous Her2 protein level, primary screen, SKBR3 breast tumor cells, AlphaScreen, ATP viability (AID 461;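 active = Her2 level under about 52% in both replicate screens, with viability over 70% of control, limit read from the data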;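 for Her2 level: lower value means less Her2 protein in the cells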;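 for viability: percent of carrier control wells set as 100% viability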). The conditions noted are these: 18-24 h, measured here: SKBR3 viability, ATP luminescence, at 10 µM. For orientation: In Alpha technology, singlet oxygen from a donor bead excites a nearby acceptor bead.
Experiment [2] has as its target Receptor tyrosine-protein kinase erbB-2 (Homo sapiens) (UniProt P04626). The description is as above. The conditions noted are these: 18-24 h, at 10 µM, stronger effect = lower value.
The nature of experiment [3]: SK-BR-3 cell growth inhibitors, pilot screen, 24 h, human (AID 572;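 active = viability at or below 10% of carrier control in both of two separate runs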;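 note: compound exposure lasted between 18 and 24 h rather than exactly 24 h; 100% = carrier-treated control wells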). The conditions noted are these: SK-BR-3 viability, CellTiter-Glo luminescence, at 10 µM, stronger effect = lower value. On the technique in general: ATP-based viability assays read luminescence as a measure of living cells.
Experiment [4] can be described thus: HUVEC growth inhibition – cell-based, human, primary screen (AID 575;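 active = viability at or below 30% in both replicate assays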;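 note: 100% = median of untreated cell wells with 0.1% DMSO on each plate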). The conditions noted are these: HUVEC proliferation, CellTiter-Glo luminescence, 72 h; at 10 µM; stronger effect = lower value.
Experiment [5] is described as follows: growth inhibitors of H69AR lung tumor, primary screen, human, duplicate replicates (AID 580;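 active = viability at or under a set limit in both replicates, limit being median viability minus 3 SD, cut at about 48% in these data, passing the limit was not always enough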;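 note: 100% = mean luminescence of untreated wells and 0% = no signal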). The conditions noted are these: H69AR lung tumor cells viability, ATP luminescence, 72 h; at 10 µM; stronger effect = lower value.
Experiment [6] is described as follows: reversal of MRP1-mediated doxorubicin resistance, pilot screen, H69AR cells, doxorubicin co-treatment (AID 601;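 active = viability loss from added drug above about 55%, and viability with drug at most 40%, in both replicates, limit read from the data, passing the limit was not always enough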). The conditions noted are these: CellTiter-Glo, 72 h, at 10 µM; for differential viability (reversal): stronger effect = higher value.
Experiment [7] in a line: 384-well plate pilot, post-Golgi transport modulator project, inhibition of yeast transport mutant growth (AID 636; in the data active = inhibition above about 31%). The conditions noted are these: absorbance 615 nm, about 18 h, stronger effect = higher value.
Experiment [8] is described as follows: growth suppression of yeast trafficking mutant, preliminary HTS, modulators of trafficking downstream of Golgi apparatus project, 1536-format plate, OD 615 nm (AID 637; in the data active = inhibition above about 30%). The conditions noted are these: yeast transport mutant growth, absorbance 615 nm, 18 h; stronger effect = higher value.
A short description of experiment [9]: OD615 S. cerevisiae growth inhibition, permissive medium, pilot counter-assay, permissive growth control for S. cerevisiae lifespan shortening project (AID 705;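 active = growth inhibition above 25% in both replicates, a cutoff set 3 SD above the mean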). The conditions noted are these: OD615, 24 h, at 10 µM, stronger effect = higher value.
Experiment [10] is described as follows: Restrictive medium S. cerevisiae growth inhibition, OD615, pilot screen of yeast lifespan reduction project, restrictive growth control (AID 706;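 active = growth inhibition above a set limit, 3 SD over mean compound inhibition, in both replicates, cut at about 43% in these data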;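 note: modified DeaD lifespan yeast strain shifted to restrictive glucose medium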). The conditions noted are these: OD615, 48 h, at 10 µM, stronger effect = higher value.
A short description of experiment [11]: viability gain of MRP-1-high H69AR cells under doxorubicin, pilot screen, MRP-1 activator project, CellTiter-Glo, duplicate (AID 807;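 active = viability increase at or above a cutoff of the median across tested compounds plus 3 SD, cut at about 8.5% in these data, passing the limit was not always enough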;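 note: compound pretreatment 18-22 h then 72 h combined with doxorubicin; 0% = doxorubicin alone and 100% = vehicle without doxorubicin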). The conditions noted are these: H69AR viability with doxorubicin, CellTiter-Glo luminescence; at 10 µM; stronger effect = higher value.
A short description of experiment [12]: growth suppression of PTEN-deleted HCT116, pilot screen, cell-based, HCT116 clonal line, CellTiter-Glo (AID 824;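 active = viability at or below 27.92% in each of two runs, the all-compound median minus 4 SD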;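 note: 0% = 20 µM Hyamine control and 100% = vehicle cell control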). The conditions noted are these: 60 h, at 10 µM, stronger effect = lower value.
Experiment [13] in a line: inhibitors of the yeast RAM network, pilot screen, dse1pr::URA3 reporter, 5-FOA selection (AID 869;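 active = inhibition over a set limit, the all-compound mean plus 3 SD, in both replicate runs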;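 note: 0% = DMSO wells with no growth and 100% = 10 µM 1-NA-PP1 with full growth; RAM network block rescues cells from 5-FOA so hits raise OD615 growth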). The conditions noted are these: S. cerevisiae dse1pr::URA3 5-FOA growth, OD615, 2 d; at 10 µM; stronger effect = higher value; strain carries analog-sensitive mutant Cbk1 kinase.
Experiment [14] in a line: RAM signaling pathway blockade in yeast – S. cerevisiae, Pdr1DBD-CYC8 efflux-inhibited sensitized strain, primary screen (AID 1298).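 Note: 0% = DMSO untreated cells without growth and 100% = 10 µM 1-NA-PP1 full growth; higher means more yeast growth rescued from 5-FOA killing.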 The conditions noted are these: S. cerevisiae cbk1-as DSE1-URA3 strain, 5-FOA growth OD615, 2 d; at 50 µM; stronger effect = higher value.
The nature of experiment [15]: growth suppression of beta-catenin knockout HCT116, pilot screen, human colon tumor cells (AID 823;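 active = cell viability at or below a set limit in both duplicate runs, the limit being the all-compound median minus 4 SD, cut at about 23% in these data, passing the limit was not always enough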;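 note: 0% = wells killed by 20 µM Hyamine and 100% = untreated DMSO cell wells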). The conditions noted are these: CellTiter-Glo, 60 h, at 10 µM, stronger effect = lower value.
Setting [16] is: H69AR cells + 2 uM doxorubicin, measured here: viability with 2 uM doxorubicin, stronger effect = lower value.
Where [17] appears, read: H69AR cells, compound alone cytotoxicity.

Inconclusive results are not listed. Calls of active or inactive are those of the source.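 Rule for the calls, unless noted: active = RAM network inhibition above 8.4% in each of two replicates, 3 SD over the compound average; inconclusive = above 8.4% inhibition in only one replicate; inactive = 8.4% inhibition or less in each replicate.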

These results are taken from PubChem BioAssay.

Sequence of Receptor tyrosine-protein kinase erbB-2 (Homo sapiens) (P04626 whole entry, looked up): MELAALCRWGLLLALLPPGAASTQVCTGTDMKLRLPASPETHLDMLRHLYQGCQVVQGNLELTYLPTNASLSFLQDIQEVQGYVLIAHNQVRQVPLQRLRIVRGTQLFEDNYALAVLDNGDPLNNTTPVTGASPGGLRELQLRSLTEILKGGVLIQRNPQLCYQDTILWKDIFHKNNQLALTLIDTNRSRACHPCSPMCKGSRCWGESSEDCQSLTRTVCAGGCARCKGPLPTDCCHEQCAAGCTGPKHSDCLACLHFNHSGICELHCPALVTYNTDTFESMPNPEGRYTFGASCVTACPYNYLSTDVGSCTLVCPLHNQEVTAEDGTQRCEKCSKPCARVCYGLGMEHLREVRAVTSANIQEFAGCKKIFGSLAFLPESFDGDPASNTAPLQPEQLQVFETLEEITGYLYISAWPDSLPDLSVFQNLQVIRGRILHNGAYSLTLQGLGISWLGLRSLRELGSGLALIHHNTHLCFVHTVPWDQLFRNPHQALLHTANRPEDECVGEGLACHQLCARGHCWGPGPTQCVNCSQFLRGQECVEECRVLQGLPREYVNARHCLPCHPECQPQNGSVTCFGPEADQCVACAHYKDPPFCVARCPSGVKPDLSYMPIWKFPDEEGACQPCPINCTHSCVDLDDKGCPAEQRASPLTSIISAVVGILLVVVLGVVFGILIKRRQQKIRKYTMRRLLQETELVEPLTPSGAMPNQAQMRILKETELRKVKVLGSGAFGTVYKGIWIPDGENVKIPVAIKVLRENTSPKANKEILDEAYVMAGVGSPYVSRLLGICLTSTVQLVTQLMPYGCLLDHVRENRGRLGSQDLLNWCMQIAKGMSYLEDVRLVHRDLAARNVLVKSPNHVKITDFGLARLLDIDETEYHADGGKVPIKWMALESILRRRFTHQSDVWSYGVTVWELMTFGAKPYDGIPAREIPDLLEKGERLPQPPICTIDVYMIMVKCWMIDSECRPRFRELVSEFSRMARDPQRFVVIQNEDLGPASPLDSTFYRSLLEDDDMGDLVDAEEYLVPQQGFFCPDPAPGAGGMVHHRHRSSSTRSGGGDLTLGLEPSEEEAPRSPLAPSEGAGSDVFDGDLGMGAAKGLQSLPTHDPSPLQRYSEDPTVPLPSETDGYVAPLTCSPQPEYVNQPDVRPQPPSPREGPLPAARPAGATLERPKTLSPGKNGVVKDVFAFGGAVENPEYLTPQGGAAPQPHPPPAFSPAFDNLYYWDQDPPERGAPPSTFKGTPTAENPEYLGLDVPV

What is called viability is a read-out of living cells in per cent, often relative to untreated cells. What is called inhibition is the relative decrease from the control value, in per cent. Take `CC(C)c1ccc(NC(=O)CCNS(=O)(=O)c2cccc3nonc23)cc1`: the viability was 98.5% in experiment [1]; 98.5% (inactive) in experiment [3]; 84.6% (inactive) in experiment [4]; 95.3% (inactive) in experiment [5]; 93.9% in experiment [6] (setting [16]); 95.3% in [6] (setting [17]). In addition, the viability in [12] is 86.3% (inactive). Besides, in [2], the Her2 level is 89% (inactive). Further, the differential viability (reversal) in [6] (H69AR cells + 2 uM doxorubicin) is 1.35% (inactive). The values for the inhibition in [7], in experiment [8] and in experiment [13] were -8.9% (inactive), -3.17% (inactive) and 0.265% (inactive), respectively. The growth inhibition in [9] is -7.97% (inactive); in experiment [10], -5.83% (inactive). Besides, in experiment [11], the viability increase was -1.42% (inactive). In addition, the RAM network inhibition in experiment [14] was 1.64% (inactive).

For the compound `CN(C)c1ccc(C(=O)Nc2nnc(-c3ccc(Cl)cc3)o2)cc1`, the viability in experiment [1] was 92%; in experiment [3], 92% (inactive); in [4], 13.4% (active); in [6] (setting [16]), 81.2%; in [6] (setting [17]), 47.8%; in [15], 26.8% (inactive). Moreover, in [12], the viability is 25.2% (active). In addition, in experiment [2], the Her2 level is 75.5% (inactive). For the same compound, in experiment [6] (H69AR cells + 2 uM doxorubicin), the differential viability (reversal) is -33.4% (inactive). The results for the inhibition in experiment [7], in experiment [8] and in experiment [13] were 29.9% (inactive), 21.5% (inactive) and 1.5% (inactive), respectively. The values for the growth inhibition in [9] and in experiment [10] were 5.56% (inactive) and -19.4% (inactive), respectively. Further, in experiment [11], the viability increase was -3.93% (inactive). Moreover, the RAM network inhibition in [14] is 2.45% (inactive).

In the case of `N#CC1=C(N)Oc2cc(O)ccc2C1C1CCCCC1` (stereo not drawn), the viability in [1] is 121%; in experiment [3], 121% (inactive); in [4], 47.4% (inactive); in experiment [5], 12.2% (active); in experiment [6] (setting [16]), 63.4%; in experiment [6] (setting [17]) it was 12.2%. Besides, the Her2 level in [2] is 89.5% (inactive). Besides, the differential viability (reversal) in experiment [6] (H69AR cells + 2 uM doxorubicin) is -51.2% (inactive). Moreover, the values for the inhibition in experiment [7], in [8] and in experiment [13] were -1.17% (inactive), 4.17% (inactive) and 0.455% (inactive), respectively. The growth inhibition in experiment [9] is -0.885% (inactive); in [10], -9.19% (inactive). Moreover, in experiment [11], the viability increase was -5.63% (inactive). The RAM network inhibition in experiment [14] is 3.93% (inactive).

Consider `CNC(=O)c1ccsc1NC(=O)CN1C(=O)CCC1=O`, for which the viability in experiment [1] was 90%; in experiment [3] it was 90% (inactive); in experiment [4], 96.8% (inactive); in experiment [6] (setting [16]) it was 80.5%; in experiment [6] (setting [17]) it was 58%; in experiment [15], 104% (inactive). For the same compound, the viability in experiment [12] is 98.9% (inactive). Moreover, the Her2 level in experiment [2] is 94% (inactive). Moreover, the differential viability (reversal) in experiment [6] (H69AR cells + 2 uM doxorubicin) is -22.5% (inactive). Besides, the inhibition in [7] was -3.47% (inactive); in [8] it was -0.67% (inactive); in [13], 1.65% (inactive). Besides, the growth inhibition in [9] is -11.5% (inactive); in experiment [10] it was 0.46% (inactive). Further, in experiment [11], the viability increase is -6.24% (inactive). For the same compound, the RAM network inhibition in [14] was 1.73% (inactive).

Take `CC1CCN(Cc2ccc(NC(=O)C3CCN(c4nnc(-n5cccc5)s4)CC3)cc2)CC1`: the viability in experiment [1] is 86.5%; in experiment [3] it was 86.5% (inactive); in experiment [4], 4.64% (active); in experiment [5], 78.5% (inactive); in experiment [6] (setting [16]), 79.5%; in experiment [6] (setting [17]), 78.5%. In experiment [2], the Her2 level was 90.5% (inactive). For the same compound, the differential viability (reversal) in experiment [6] (H69AR cells + 2 uM doxorubicin) was -1.01% (inactive). For the same compound, the inhibition in [7] is -4.27% (inactive); in experiment [8], 1.33% (inactive); in experiment [13] it was 0.695% (inactive). Moreover, the values for the growth inhibition in [9] and in experiment [10] were 3.76% (inactive) and 2.38% (inactive), respectively. The viability increase in experiment [11] is -2.95% (inactive). Besides, the RAM network inhibition in experiment [14] is 4.34% (inactive).
